Experiment in all cases: NCI-60 one-dose screen, 48 h (100 = growth as untreated, 0 = no growth, -100 = all killed)
What all share (conditions): 10 µM unless noted

Assay [1] relates to SR leukemia.
The test system of assay [2] is RPMI-8226 leukemia.
The subject of assay [3] is OVCAR-8 ovarian.
Assay [4] has as its system OVCAR-5 ovarian.
In assay [5] the test system is SK-OV-3 ovarian.
Assay [6] deals with IGROV1 ovarian.
Assay [7] concerns OVCAR-3 ovarian.
Assay [8] deals with HS 578T breast.
Assay [9] deals with NCI/ADR-RES ovarian.
For assay [10], the system named is T-47D breast.
Assay [11] relates to BT-549 breast.
Assay [12] has as its system MDA-MB-435 melanoma.
For assay [13], the system named is SW-620 colon.
In assay [14] the test system is MCF7 breast.
Assay [15] has as its system HCC-2998 colon.
Assay [16] has as its system KM12 colon.
Assay [17] deals with MDA-MB-468 breast.
The test system of assay [18] is OVCAR-4 ovarian.
Assay [19] deals with HCT-116 colon.

SMILES strings stand for the structures. About 83,000 compounds went through this panel and 20% of them were active in at least one assay; those are over-represented in the sample as a whole.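 For each line, cells grew in 96-well plates with the test compound present at a single concentration for 48 hours.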 A number with no mark means an inactive call. The source made the active and inactive calls. How the source made its calls: active means growth percent below 10; inactive means the rest.

With `CN(C)c1nc(NCCNS(=O)(=O)c2ccc(C3=Nc4c(N)nc(N)nc4NC(c4ccc(F)cc4)C3)cc2)nc(Nc2ccc(F)cc2)n1` (configuration not stated), the growth in assay [1] was 0.331% (active); in assay [2], -6.35% (active); in assay [3] it was 43.5%; in assay [4] it was 78.2%; in assay [5], 73.4%; in [6], 38.6%. The growth was 40.9% in assay [7]; 51.8% in assay [8]; 98% in assay [9]; 40.6% in [10]; 48.7% in assay [11]; 31% in assay [12]. The growth was 39.4% in [13]; 5.29% (active) in assay [14]; 28.6% in assay [15]; 24.5% in assay [16]; -40.7% (active) in assay [17].

In the case of `N/C(=N\c1nc2ccccc2s1)NC(=O)Nc1c(Cl)cccc1Cl`, the growth was 17.2% in [1]; 17.2% in [2]; 49.5% in assay [3]; 56.7% in assay [18]; 65.2% in [5]; 49.4% in [6]. The growth is 28.2% in [7]; 34.4% in assay [8]; 7.17% (active) in assay [9]; 18% in assay [10]; 37.3% in [11]; -17.9% (active) in assay [12]. Moreover, the growth in assay [13] was 25.6%; in assay [14] it was 15.6%; in assay [19], 22.7%; in [15] it was 68.6%; in assay [16], 21.4%; in [17] it was -4.05% (active).

As to `N#Cc1ccc(/C=N/NC(=O)c2[nH]c3ccc(Br)cc3c2-c2ccccc2)o1`, the growth in [1] was 4.35% (active); in assay [2] it was 3.55% (active); in assay [3], -21.9% (active); in assay [4] it was 15.9%; in [5], 44%; in assay [6], 13.9%. In addition, the growth in assay [7] is 14.6%; in [9], -40.9% (active); in assay [11], -7.06% (active); in assay [12], -3.87% (active); in [14], 7.95% (active); in [15], -30.9% (active). In addition, the growth in assay [16] was 6.36% (active); in [17] it was -13.6% (active).

For the compound `COc1ccc2c(c1)c(-c1cc3nc(-c4cn(C)c5ncc(Br)cc45)cc(N)n3n1)cn2C`, the growth is -6.89% (active) in assay [1]; -0.77% (active) in assay [2]; -48.8% (active) in assay [3]; -47.6% (active) in assay [4]; -55.6% (active) in [5]; -25.8% (active) in [6]. In addition, the growth in [7] was -18.6% (active); in assay [8], -18.6% (active); in assay [9] it was -30.3% (active); in [10] it was -60.3% (active); in assay [11] it was -78.5% (active); in assay [12], -67.3% (active). The growth in assay [13] is -64.1% (active); in assay [19], -100% (active); in [15] it was -94.3% (active); in [16], -61% (active); in assay [17], -81.4% (active).

As for `CC(=O)Oc1ccccc1C(=O)[Se]C(=NC1CCCCC1)NC1CCCCC1`, the growth in assay [1] is -15.7% (active); in assay [2] it was 4.77% (active); in assay [3], -81.8% (active); in assay [4], -89.6% (active); in [5], -99.1% (active); in [6], -94% (active). In addition, the growth in assay [7] was -71.6% (active); in assay [9] it was -63.3% (active); in assay [10], -43.3% (active); in [11] it was -91.7% (active); in assay [12] it was -77.2% (active); in assay [14], -82.1% (active). Further, the growth was -69.9% (active) in assay [19], -92.6% (active) in [15], -67.8% (active) in [16] and -77.8% (active) in assay [17].

`N#Cc1c(-c2ccc(Cl)cc2)nc2n[nH]c(-c3ccc(Cl)cc3)c2c1-c1cccs1`: the growth was 25.6% in assay [1]; 17.7% in assay [2]; 66.7% in assay [3]; 75.8% in [4]; 54.2% in [5]; 62% in [6]. Also, the growth was 63.5% in [7]; 61.1% in [9]; 6.48% (active) in assay [10]; 55.4% in assay [11]; 60.5% in assay [12]; 44.7% in assay [14]. Also, the growth in assay [19] is 35.4%; in assay [15], 69.3%; in [16] it was 42%; in [17], 50.8%.

On to `C=C1CCC2C3(C)COC(c4ccc(F)cc4)OC3CCC2(C)C1C/C=C1/C(=O)OCC1O` (configuration not stated), for which the growth in assay [1] was 7.55% (active); in assay [2], 6.7% (active); in assay [3], -61.5% (active); in assay [18], 0.389% (active); in assay [5] it was 40.5%; in assay [6], -26.3% (active). The growth in assay [7] was -82% (active); in assay [8], -5.65% (active); in assay [9], -22.4% (active); in assay [10], -16.5% (active); in [11], -85.8% (active); in assay [12], -35.5% (active). The growth in [13] is -69.8% (active); in assay [14], -30.7% (active); in assay [19], -74.2% (active); in assay [15], -69.7% (active); in assay [16], -44.7% (active); in assay [17], -50.5% (active).

`COc1ccc(C(=O)/C=C/c2ccc(OCc3ccc(F)cc3)c(OC)c2)cc1OC`: the growth was 7.52% (active) in assay [1]; 1.35% (active) in [2]; -7.27% (active) in assay [3]; 17.3% in assay [18]; 40.2% in assay [5]; 17.5% in assay [6]. The growth in assay [7] is 18.2%; in [8], 84.7%; in [9], 11%; in assay [10], 26.8%; in assay [11] it was -1.79% (active); in [12] it was 7.77% (active). The growth is 7.65% (active) in assay [13]; 7.56% (active) in [14]; 8.63% (active) in assay [19]; 16.8% in assay [15]; 14% in [16]; 8.91% (active) in assay [17].

As for `Cc1ccc(-c2nc(C#N)c(S(=O)(=O)N3CCN(S(=O)(=O)c4ccccc4)CC3)o2)cc1`, the growth in [1] was -48.1% (active); in assay [2], -24.5% (active); in assay [3], 1.2% (active); in [18], -1.2% (active); in assay [5], 115%; in [6] it was -63.6% (active). Besides, the growth in [7] was 1.2% (active); in [8] it was 65.5%; in [9], 4.76% (active); in assay [10] it was -1.54% (active); in assay [11], -19% (active); in assay [12], 30.1%. Besides, the growth is -86.9% (active) in [13]; -30.6% (active) in assay [14]; -81.4% (active) in [19]; 56.2% in assay [15]; 77.4% in assay [16]; -49.3% (active) in assay [17].

The values above are taken from PubChem BioAssay (NCI).
